Reference: PubChem BioAssay (NCI)
This is part of a sample that, as a whole, favours compounds with a hit. Of some 79,000 tested, about 15% had one in any assay. The source made the active and inactive calls. Cut-off read from the data, not from the text of the source: active = growth inhibition above about 70%; inactive = the rest.

Legend:
[1] = NCI Yeast Anticancer Drug Screen. Data for the rad52 strain (AID 147);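 note: 0% = growth of vehicle-treated control cultures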; details: S. cerevisiae rad52 mutant growth inhibition, active compounds read high
In short: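 Yeast strain carrying a DNA damage repair alteration was exposed to test compounds. Growth inhibition was measured relative to vehicle-treated controls.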

[2] = NCI Yeast Anticancer Drug Screen. Data for the wt1 strain (AID 149);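 note: 0% = growth of vehicle-treated wt1 cultures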; details: S. cerevisiae wt1 strain (SPY 50644) growth inhibition, active compounds read high
In short: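 Vehicle-normalised growth inhibition; strain wt1; compound exposure.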

[3] = NCI Yeast Anticancer Drug Screen. Data for the mgt1 strain (AID 153); details: S. cerevisiae mgt1 mutant growth inhibition, active compounds read high
In short: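 Yeast mgt1 strain (DNA repair/cell-cycle alteration panel) exposed to compounds; growth inhibition measured relative to vehicle-treated controls.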

[4] = NCI Yeast Anticancer Drug Screen. Data for the rad50 strain (AID 155);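 note: 0% = growth of vehicle-only cultures of the same strain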; details: S. cerevisiae rad50 strain growth inhibition, active compounds read high
In short: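 A DNA repair-deficient yeast mutant serves as the test organism; compound-induced growth inhibition is calculated against vehicle-treated cells.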

[5] = NCI Yeast Anticancer Drug Screen. Data for the mec2-1 strain (AID 157); details: S. cerevisiae mec2-1 strain, active compounds read high
In short: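 mec2-1 yeast strain, carrying an alteration in DNA damage repair or cell cycle control, was exposed to compounds; growth inhibition was measured relative to vehicle-treated controls.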

[6] = NCI Yeast Anticancer Drug Screen. Data for the rad14 strain (AID 159);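 note: 0% = growth of vehicle-treated control cultures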; details: S. cerevisiae rad14 strain growth inhibition, active compounds read high
In short: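 Vehicle-treated cultures served as the baseline for growth inhibition of a DNA repair-mutant yeast strain exposed to each compound.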

[7] = NCI Yeast Anticancer Drug Screen. Data for the sgs1 mgt1 strain (AID 161);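 note: 0% = growth of cultures given vehicle only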; details: S. cerevisiae sgs1 mgt1 strain, active compounds read high
In short: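 Percent growth inhibition was derived by comparing compound-exposed mutant yeast with vehicle-exposed cultures. The strain carries alterations in DNA damage repair.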

[8] = NCI Yeast Anticancer Drug Screen. Data for the CLN2oe strain (AID 163);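 note: 0% = growth of vehicle-only control cultures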; details: S. cerevisiae CLN2oe strain, active compounds read high
In short: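 Yeast cells carrying a defined cell-cycle control alteration were exposed to test compounds. Growth inhibition was scored against vehicle-treated control cultures.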

[9] = NCI Yeast Anticancer Drug Screen. Data for the cln2 rad14 strain (AID 165);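 note: 0% = growth equal to vehicle treated cultures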; details: S. cerevisiae cln2 rad14 strain, active compounds read high
In short: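 Yeast carrying cln2 and rad14 alterations (cell cycle control and DNA damage repair) were exposed to compounds. Growth inhibition was measured against vehicle-treated controls.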

[10] = NCI Yeast Anticancer Drug Screen. Data for the bub3 strain (AID 167); details: S. cerevisiae bub3 mutant strain, active compounds read high
In short: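 Inhibition values come from growth of compound-treated mutant yeast normalised to vehicle-treated controls.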

[11] = NCI Yeast Anticancer Drug Screen. Data for the wt2 strain (AID 169);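 note: 0% = growth of vehicle-treated yeast cultures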; details: S. cerevisiae wt2 strain growth inhibition, active compounds read high
In short: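 Yeast cells were exposed to test compounds, and growth inhibition was measured relative to vehicle-treated controls.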

[12] = NCI Yeast Anticancer Drug Screen. Data for the mlh1 strain (AID 171);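 note: 0% = growth of vehicle-treated control cultures of the same strain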; details: S. cerevisiae mlh1 strain growth inhibition, active compounds read high
In short: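 Yeast carrying a defined genetic alteration in DNA damage repair or cell cycle control were exposed to test compounds. Growth inhibition was measured relative to vehicle-treated controls.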

[13] = NCI Yeast Anticancer Drug Screen. Data for the sgs1 strain (AID 173);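 note: 0% = growth of vehicle-only control cultures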; details: S. cerevisiae sgs1 mutant, active compounds read high
In short: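 Yeast mutant strains carrying defined defects in DNA damage repair or cell cycle control were exposed to test compounds. Growth inhibition was scored against vehicle-treated controls.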

[14] = NCI Yeast Anticancer Drug Screen. Data for the mlh1 rad18 strain (AID 175); details: S. cerevisiae mlh1 rad18 strain growth inhibition, active compounds read high
In short: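 Growth inhibition of the yeast strain was measured after compound exposure and expressed relative to vehicle-treated controls. The strain carries defined defects in DNA damage repair.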

[15] = NCI Yeast Anticancer Drug Screen. Data for the rad18 strain (AID 177); details: S. cerevisiae rad18 mutant growth inhibition, active compounds read high
In short: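 Yeast carrying a defined DNA damage repair alteration were exposed to compounds. Growth inhibition was expressed relative to vehicle-treated controls.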

[16] = at 5.0 µM (retest, dose inferred, filed as 0.5)
[17] = at 50.0 µM (retest, dose inferred, filed as 5.0)

Measured: growth inhibition

OC1CCCC2CCC[N-]C12.OC1CCCC2CCC[N-]C12.[O]=[V][OH] (stereo not drawn)
inactive: [1]; at 1.2 µM 54% | [2]; at 1.2 µM -4% | [2]; at 3.7 µM 67% | [3]; at 1.2 µM 24% | [4]; at 1.2 µM 47% | [5]; at 1.2 µM 3% | [5]; [17] 66% | [6]; at 1.2 µM 8% | [7]; [16] 19% | [8]; at 1.2 µM -12% | [9]; [16] 46% | [10]; at 1.2 µM 10% | [11]; at 1.2 µM -17% | [11]; at 3.7 µM 68% | [12]; at 1.2 µM -25% | [12]; at 3.7 µM 50% | [13]; at 1.2 µM 17% | [13]; at 3.7 µM 69% | [14]; [17] 64% | [15]; at 1.2 µM 46%
active: [1]; at 3.7 µM 98% | [1]; at 11.0 µM 98% | [1]; at 33.0 µM 97% | [1]; at 100.0 µM 97% | [2]; at 11.0 µM 85% | [2]; at 33.0 µM 93% | [2]; at 100.0 µM 96% | [3]; at 3.7 µM 88% | [3]; at 11.0 µM 98% | [3]; at 33.0 µM 97% | [3]; at 100.0 µM 97% | [4]; at 3.7 µM 95% | [4]; [16] 99% | [4]; at 11.0 µM 95% | [4]; at 33.0 µM 95% | [4]; [17] 97% | [4]; at 50.0 µM 86.8% | [4]; at 100.0 µM 95% | [5]; at 3.7 µM 86% | [5]; [16] 99% | [5]; at 11.0 µM 98% | [5]; at 33.0 µM 98% | [5]; at 50.0 µM 90.1% | [5]; at 100.0 µM 96% | [6]; at 3.7 µM 89% | [6]; at 11.0 µM 98% | [6]; at 33.0 µM 97% | [6]; at 100.0 µM 97% | [7]; [17] 98% | [7]; at 50.0 µM 91.5% | [8]; at 3.7 µM 78% | [8]; at 11.0 µM 93% | [8]; at 33.0 µM 95% | [8]; at 100.0 µM 96% | [9]; [17] 97% | [9]; at 50.0 µM 79.8% | [10]; at 3.7 µM 89% | [10]; [16] 99% | [10]; at 11.0 µM 98% | [10]; at 33.0 µM 98% | [10]; [17] 95% | [10]; at 50.0 µM 90.8% | [10]; at 100.0 µM 97% | [11]; at 11.0 µM 92% | [11]; at 33.0 µM 93% | [11]; at 100.0 µM 96% | [12]; at 11.0 µM 79% | [12]; at 33.0 µM 88% | [12]; at 100.0 µM 95% | [13]; at 11.0 µM 83% | [13]; at 33.0 µM 89% | [13]; at 100.0 µM 94% | [14]; [16] 99% | [14]; at 50.0 µM 86.8% | [15]; at 3.7 µM 95% | [15]; at 11.0 µM 96% | [15]; at 33.0 µM 96% | [15]; at 100.0 µM 96%
